Structures are written as SMILES. The list shows a part of the results. Unmarked numbers belong to inactive results. Calls of active or inactive are those of the source.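 The calls were made as follows: active = at least twofold enzyme activation in any of six single-dose repeats, which the averaged readout prints as negative percent; inactive = the rest.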

The target in the test is Intestinal-type alkaline phosphatase (Homo sapiens) (UniProt P09923). Nature of the test: human IAP activators, confirmation, biochemical, luminescence, single concentration, uHTS hits (AID 434926). Particulars: purified IAP, CDP-Star luminescence, 30 min; at 8.3 µM; active compounds read low.
Chain of Intestinal-type alkaline phosphatase (Homo sapiens) (P09923 whole entry, looked up): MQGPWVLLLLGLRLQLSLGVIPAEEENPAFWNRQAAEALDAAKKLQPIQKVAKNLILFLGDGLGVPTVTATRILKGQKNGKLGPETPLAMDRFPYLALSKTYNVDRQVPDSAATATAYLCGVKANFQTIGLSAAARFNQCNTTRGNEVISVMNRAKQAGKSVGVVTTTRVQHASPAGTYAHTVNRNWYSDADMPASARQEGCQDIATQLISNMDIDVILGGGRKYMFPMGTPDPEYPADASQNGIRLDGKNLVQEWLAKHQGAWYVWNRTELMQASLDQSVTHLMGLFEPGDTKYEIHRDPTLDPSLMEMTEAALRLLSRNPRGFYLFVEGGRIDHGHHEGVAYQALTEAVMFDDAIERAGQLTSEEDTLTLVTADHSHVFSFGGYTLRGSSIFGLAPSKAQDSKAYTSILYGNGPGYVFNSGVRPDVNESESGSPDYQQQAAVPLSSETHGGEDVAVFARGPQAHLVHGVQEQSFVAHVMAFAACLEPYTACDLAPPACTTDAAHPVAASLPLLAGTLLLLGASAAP
As for `CCOC(=O)c1cn[nH]c1NC(=S)Nc1ccccc1`, the activation (%Activity, negative = activation) is -69.2%.
Take `CN1/C(=c2/s/c(=C3/C(=O)N(c4ccccc4)NC3=Nc3ccccc3)n(C)c2=O)C(C)(C)c2ccccc21`: the activation (%Activity, negative = activation) was -2.61%.
For the compound `Cc1cccc(NS(=O)(=O)c2cccc(C(=O)NNC(=O)c3ccccc3O)c2)c1`, the activation (%Activity, negative = activation) was 29.2%.
As to `COc1c(O)cc2oc(-c3ccc(O)c(O)c3)cc(=O)c2c1O`, the activation (%Activity, negative = activation) is -36.9%.
`Oc1cccc(/C=N/Nc2ccc(Cl)nn2)c1O`: the activation (%Activity, negative = activation) is 1.16%.
Consider `CC(C)Oc1ccc(CCC(=O)NNC(=S)NCc2ccccc2)cc1`, for which the activation (%Activity, negative = activation) is 46.5%.
In the case of `Cc1c(NC(=O)CN(C)CC(=O)Nc2ccc(F)c(F)c2F)c(=O)n(-c2ccccc2)n1C` it was -0.594%; in that of `O=C(Nc1ccc(Cl)cc1)c1ccsn1`, -68.3%; in that of `COc1cc(NC(=O)COC(=O)c2cnc(C)cn2)c(C)cc1[N+](=O)[O-]`, 6.98%.
In the case of `COc1ccc(C2=Nc3cc(C)ccc3OC2)cc1`, the activation (%Activity, negative = activation) is 58.3%.
In the case of `COc1ccc(CN2CCC(n3nccc3NC(=O)CCCc3ccccc3)CC2)cc1C`, the activation (%Activity, negative = activation) is -127% (active).
`Cc1cc(C(=O)NC2CC(C)(C)Cc3c2cnn3-c2ccccc2)n[nH]1` (stereo not given): the activation (%Activity, negative = activation) was 62.1%.
On to `N#C/C(=C\c1ccc(O)c(O)c1)C(=O)NCc1ccccc1`, for which the activation (%Activity, negative = activation) was -0.121%.
Turning to `COCCSc1nnc(NC(=O)CCS(=O)(=O)Cc2ccccc2)s1`, the activation (%Activity, negative = activation) was -46.9%.
Consider `CCOc1ccc(NC(=O)CSc2nncn2C)cc1`, for which the activation (%Activity, negative = activation) was -83.5% (active).
For `CCCOCC(O)CC(CC)C(=O)NNC(=S)Nc1ccccc1` (stereo not given), the activation (%Activity, negative = activation) was -138% (active).
In the case of `CC(=NCc1ccc2c(c1)OCO2)C1=C(O)c2ccccc2C1=O`, the activation (%Activity, negative = activation) is -2.92%.
For `COc1cccc(CNS(=O)(=O)c2ccc3c(c2)N(C(C)=O)CCS3)c1` the value was -34.5%; for `COc1ccc2c(c1OC)C(=O)N(c1ncn[nH]1)C2`, 12.6%; for `Cn1c(=O)c2c(nc(N/N=C/c3cccs3)n2Cc2ccc(Br)cc2)n(C)c1=O`, -8.19%.
Regarding `CC(=O)c1ccc(NC(=O)C2CCCN2S(=O)(=O)c2cccs2)cc1` (stereo not given), the activation (%Activity, negative = activation) was -85.1% (active).
`CCN1/C(=C\c2ccc3ccccc3[n+]2CC)Sc2cc(C)ccc21`: the activation (%Activity, negative = activation) was 32.7%.
In the case of `O=C(NNC(=S)Nc1ccccc1)c1cccc(S(=O)(=O)N2CCOCC2)c1` it was -70.7%.
On to `c1ccc(CSCCc2ccncc2)cc1`, for which the activation (%Activity, negative = activation) was -33.2% (active).
For the compound `Cc1cc(C)cc(NC(=O)NC2CCN(CC(=O)Nc3cccc(Cl)c3C)CC2)c1`, the activation (%Activity, negative = activation) is 1.71%.

The record behind these values is PubChem BioAssay AID434926 (Sanford-Burnham Center for Chemical Genomics, 2010).
